According to PubChem BioAssay AID2129 (The Scripps Research Institute Molecular Screening Center, 2009):
About 2,200 (0.69%) of roughly 320,000 compounds were called active. The full list was thinned out, with actives kept by preference. Unmarked numbers belong to inactive results.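 Rule for the calls: active = inhibition above the mean of all tested compounds plus 3 SD, cutoff set per campaign (cut at about 30% in these data); inactive = the rest.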

Each compound was assayed against Bcl-2-like protein 1 (Homo sapiens) (UniProt Q07817) (assay: Bcl-xL/Bim BH3 interaction blockers – biochemical, fluorescence polarization, HTS, primary screen (AID 2129;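 note: 0% = DMSO wells and 100% = unlabeled Bim-BH3 peptide competitor; inhibitors lower millipolarization by displacing the labeled peptide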)). Details: GST-Bcl-xL / FITC-Bim BH3 peptide fluorescence polarization; at 10.9 µM; stronger effect = higher value.
Chain of Bcl-2-like protein 1 (Homo sapiens) (Q07817 whole entry, looked up): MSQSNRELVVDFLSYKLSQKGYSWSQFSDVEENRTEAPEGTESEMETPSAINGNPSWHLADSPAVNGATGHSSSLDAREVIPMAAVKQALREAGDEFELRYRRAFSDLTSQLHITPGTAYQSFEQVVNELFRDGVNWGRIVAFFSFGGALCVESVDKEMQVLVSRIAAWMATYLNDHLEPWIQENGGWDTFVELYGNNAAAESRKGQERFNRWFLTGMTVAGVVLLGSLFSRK

Structure (SMILES) | inhibition
O=C(NCCc1ccc(C(F)(F)F)cc1)c1ccc2c(c1)OCO2 | 2.41%
COc1ccc(-c2onc3ccc(C(C)=O)cc23)cc1 | 178% (active)
O=C(C1CCN(S(=O)(=O)c2ccc(Br)s2)CC1)N1CCN(C2CCCCC2)CC1 | 3.57%
O=C(NCCCc1ccccc1)C(=O)c1c[nH]c2ccccc12 | 4.6%
CCOCN(C(=O)Cn1c(C(C)O)nc2ccccc21)c1c(C)cccc1CC (centres undefined) | 6.75%
Cc1ccsc1CNn1cnnc1SCc1ccccc1F | -10.8%
COc1ccc(C(=O)NCC(c2ccco2)N2CCc3ccccc32)cc1OC (centres undefined) | 3.87%
COC(=O)CCCC1=CC2=CC(=O)C(C)(OC(=O)c3cccs3)C(=O)C2=CN1c1cccc(C#N)c1 (centres undefined) | 35.7% (active)
O=S(=O)(c1ccc(SCc2ccccc2)nc1)N1CCCCCC1 | 5.07%
CC(=O)c1cnn(-c2cc(Oc3ccc(F)cc3)ncn2)c1C | 2.24%
CCN1C(=O)CS/C1=N\c1nccs1 | 1.94%
Cc1nn(C(C)(C)C)c(OC(=O)CC(C)C)c1S(=O)(=O)c1ccccc1 | 2.54%
CCOC(=O)c1cc2n(c1N)-c1ccccc1C2=O | 140% (active)
O=c1c2ccccc2nnn1CSc1nc2sc3c(c2c(=O)n1CC1CCCO1)CCC3 (centres undefined) | -0.57%
O=C(Cn1nc([N+](=O)[O-])nc1Br)NC1CCCCC1 | 0.58%
COc1ccc(CNC(=O)c2c[nH]c3c(OC)cc(OC)cc3c2=O)cc1 | 1.75%
CCN1CC=C2C(C#N)=C(N)C(C#N)(C#N)[C@H](c3ccoc3)[C@H]2C1 | 148% (active)
O=C(Nc1nnc(SCc2ccccc2Cl)s1)c1cccc([N+](=O)[O-])c1 | 9.99%
CC1(C)c2[nH]c3ccccc3c2C[C@H]2C(=O)N(N)CC(=O)N21 | 1.69%
O=C1c2ccccc2-c2ncnc3c(N4CCOCC4)cc(N4CCOCC4)c1c23 | 48.5% (active)
Cc1ccc(SCC(=O)Nc2nncs2)cc1 | -0.16%
Cc1sc(NC(=O)c2ccc3ncsc3c2)c(C(N)=O)c1C | 4.75%
C=CCN(C(=O)Nc1ccc2oc(C)nc2c1)c1ccccc1 | 13.5%

Structure (SMILES) | inhibition
CN(C)C(=O)CSc1n[nH]c(-c2ccco2)n1 | 1.16%
O=C(CNC(=O)c1ccccc1F)c1ccc(Br)cc1 | -3.61%
C=C1c2c(Cl)ccc(O)c2C(O)=C2C(=O)[C@]3(O)C(O)=C(C(N)=O)C(=O)[C@@H](N(C)C)[C@@H]3[C@@H](O)C12 (some centres undefined) | 31.6% (active)
CC(C)(C)c1ccc(C(CC(=O)O)NS(=O)(=O)Cc2ccccc2)cc1 (centres undefined) | -2.32%
CCOC(=O)N1CCN(Cc2nnc(-c3ccccc3Cl)o2)CC1 | -2.11%
CC(C)OC(=O)CN1C(=O)C(=O)c2ccccc21 | 10.2%
CC(C)c1ccc(N2CC(C(=O)Nc3nccs3)CC2=O)cc1 (centres undefined) | -0.59%
CN(C)c1ccc(Nc2c3c4c(cccc4n(C)c2=O)C(=O)c2ccccc2-3)cc1 | 54.3% (active)
CCSc1nc2sc3c(c2c(=O)[nH]1)CC(C)(C)OC3 | 4.34%
Cc1cc([N+](=O)[O-])ccc1NCc1cccc([N+](=O)[O-])c1 | 3.28%
CN(C)CCCCCN(C)Cc1cc2ccccc2o1 | 0.68%
CC(CCc1ccccc1)NCC(O)c1cccc([N+](=O)[O-])c1 (centres undefined) | 1.94%
CN(C)NC(=O)C(NC(=O)c1ccc(N)cc1)C12CC3CC(CC(C3)C1)C2 (centres undefined) | -0.78%
O=C1c2ccccc2C(=O)c2c1cccc2N1CCN(Cc2ccccc2)CC1 | 7.24%
O=c1[nH]c(N2CCOCC2)nc2ccccc12 | 3.04%
COc1ccc(Nc2cc(Cl)ccc2C(=O)O)cn1 | 50.8% (active)
CCN(CC)c1ccc(C(=O)Nn2c(C)nc3ccccc3c2=O)cc1 | 5.43%
Cc1ccc(-n2c(C)cc(/C=C(\C#N)C(=O)NCC3CCCO3)c2C)cc1 (centres undefined) | -0.52%
NS(=O)(=O)c1ccc(N=Nc2c(O)[nH]c3ccc(Br)cc23)cc1 | 37.1% (active)
Cc1cc(C)c[n+](-c2nc3ccccc3nc2[N-]S(=O)(=O)c2cccs2)c1 | 5.77%
CCCN1CNC(=S)N(CCc2ccccc2)C1 | -3.74%
Cc1ccc(Cc2cnc(NC(=O)/C(C#N)=C/c3ccc(-c4cccc([N+](=O)[O-])c4)o3)s2)cc1 | 1.29%
COc1ccc2nc(SCc3ccccc3)nc(C)c2c1 | 1.64%

Structure (SMILES) | inhibition
CCc1cccc(C)c1N(C(=O)Cn1c(CO)nc2ccccc21)C(C)COC (centres undefined) | 58.5% (active)
Cc1cc2ccccc2n1CCNC(=O)COc1ccc2ccccc2c1 | 4.61%
O=C(C1=C(O)C(=O)N(c2ncccn2)C1c1cccs1)c1ccco1 (centres undefined) | 94.5% (active)
CC(=O)C1=C(C)NC(C)=C(C(C)=O)C1c1cn(-c2ccccc2)nc1-c1cccs1 | -1.97%
Cc1coc(C)c1C(=O)CC1(O)C(=O)N(C)c2ccc(Cl)cc21 (centres undefined) | 3.68%
Cn1cnnc1SCc1nnc(-c2ccccc2Br)o1 | 2.35%
CC1CCN(C(=S)NC(=O)c2ccccc2Br)CC1 | 1.04%
COCCCNC(=S)N(Cc1ccccc1)Cc1ccc(F)cc1 | 3.88%
COc1cc(C(=O)N2C(=O)c3cccc(N)c3C2=O)cc(OC)c1OC | 11.8%
C=CCN1C=C2C(=O)C(C)(OC(=O)CCc3ccccc3)C(=O)C=C2C=C1c1ccc(C#N)cc1 (centres undefined) | 26.4%
COc1cc(/C=C/C2=CC(C)(C)NC(=S)N2)cc(OC)c1OC | -3.53%
CCOC(=O)CNc1nc2ccccc2n2c(C)nnc12 | 4.27%
COc1ccc(CN(C)Cc2nc3cc(OC)c(OC)cc3c(=O)[nH]2)c(OC)c1 | 85.4% (active)
Cc1cccc(Nc2nc(NCCO)nc(N3CCCC3)n2)c1 | -0.55%
CC/C(C)=N/Nc1nc2sc3c(c2c(=O)[nH]1)CC(C)(C)OC3 | 67.3% (active)
O=C(NC1CCCCC1)N1CCc2[nH]c3ccccc3c2C1 | 16.5%
Cc1ccc(CSCC(=O)N(C)CC(=O)Nc2ccc(C)cc2)cc1 | 1.73%
Cc1ccc(C)c(N2CCN(C(=O)CCCn3c(=O)c4cccn4c4cccnc43)CC2)c1 | 1.63%
Cc1ccc(C2(c3ccc(C)cc3)NC(=O)N(Cc3c(C)noc3C)C2=O)cc1 | 6.73%
Cc1ccc2[nH]c(C(=O)O)c(NC(=O)c3ccccc3[N+](=O)[O-])c2c1 | 3.72%
CN(c1ccc(OCC(=O)O)cc1)S(=O)(=O)c1ccc2ccccc2c1 | 4.89%
O=C(O)c1ccc2c3c(cccc13)C(=O)N(OS(=O)(=O)c1ccccc1)C2=O | -6.08%
Cc1nn(-c2cc(Cl)ccc2N)c(=O)c2ccccc12 | -0.7%

Structure (SMILES) | inhibition
CN(C(=O)COC(=O)CCCc1c[nH]c2ccccc12)c1c(N)n(Cc2ccccc2)c(=O)[nH]c1=O | -5.75%
Cc1ccc2c(Cl)c(C(=O)NCCCn3ccnc3)sc2c1 | 6.22%
CCCCCCCC1(C)NC(=O)N(CC(=O)Nc2cc(C)on2)C1=O (centres undefined) | 3.89%
CCOc1nc(OCC)nc(-n2cc(-c3ccccc3)nn2)n1 | 6.35%
Cc1nc([N+](=O)[O-])c(NCCCO)n1Cc1ccccc1 | 8.64%
O=C1Nc2ccccc2/C1=C/c1ccnc2ccccc12 | 2.91%
O=C(c1cc(=O)c2ccccc2o1)N1CCN(c2ccccc2)CC1 | -0.91%
Nc1cccc2c1C(=O)N(Cc1nnc(-c3ccccc3Br)o1)C2=O | 48% (active)
CCCN1CC=C2C(C#N)=C(N)C(C#N)(C#N)C(c3cc(OC)ccc3OC)C2C1 (centres undefined) | 68.3% (active)
O=c1ccc2c(-c3ccccc3S(=O)(=O)O)c3ccc(O)c(O)c3oc-2c1O | 92.5% (active)
COc1ccc(CNC(=O)C2CCN(S(=O)(=O)c3ccc(SC)cc3)CC2)cc1 | 9.54%
COc1ccc(C2C=C(c3ccc(Br)cc3)Nc3nc(NS(C)(=O)=O)nn32)cc1 (centres undefined) | 164% (active)
C1=C(N2CCOCC2)/C(=C/c2nc3ccccc3[nH]2)CC1 | 88.2% (active)
CC(C)(C)C1CCc2c(sc3nc(SCC(N)=O)nc(N)c23)C1 (centres undefined) | 0.88%
CC1(C)Cc2c(C#N)c(SCc3nc4ccccc4[nH]3)nc(N3CCOCC3)c2CO1 | 6.67%
O=C(O)CCn1c(Cc2ccccc2)nc2ccccc21 | 1.07%
COc1ccc(C#Cc2c(-c3ccc(OC)cc3)oc3ccc(-c4ccc5c(c4)OCO5)cc23)cc1 | -0.02%
CCOC(=O)c1c(N)sc(C(C)=O)c1C | 4.34%
Cc1ccc(NC(=O)CN(C)S(=O)(=O)c2cnc[nH]2)cc1C | 2.37%
CC1=C(C(=O)N(C)C)C(c2ccccc2OC(F)F)NC(=O)N1 (centres undefined) | 3.23%
